Experimental findings from PubChem BioAssay (EPA / NIEHS) are described below.

Assay [1] concerns the target Myc proto-oncogene protein (Homo sapiens) (UniProt P01106). Description: ATG_Myc_CIS: Attagene CIS-FACTORIAL HepG2 Assay for human Myelocytomatosis (Myc) Proto-Oncogene Transcription Factor (AID 2282990). As to conditions: HepG2, Attagene cis-reporter transcription factor activity; actives raise or lower the signal. The method, boiled down: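 DMSO-normalised, bidirectionally fitted reporter mRNA signal. HepG2 cells transfected with cis reporter constructs, treated 24 h; transcripts detected by RT-PCR, 6-FAM primer extension and CE.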

A short description of assay [2]: ATG_NRF2_ARE_CIS: Attagene CIS-FACTORIAL HepG2 Assay for human Nuclear Factor Erythroid 2 Related Factor 2 (NFR2) response to Antioxidant Response Elements (ARE) (AID 2282992). As to conditions: HepG2 Attagene ARE/NRF2 reporter, transcription factor activity; actives raise or lower the signal. The method, boiled down: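 Multiplexed reporter mRNA profiling in HepG2 after a 24 h chemical exposure. Curves fitted in both directions relative to DMSO negative control.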

The nature of assay [3]: ATG_Oct_MLP_CIS: Attagene CIS-FACTORIAL HepG2 Assay for human Octamer-Binding Transcription Factor (Oct) (AID 2282993). As to conditions: HepG2 Attagene cis-factorial Oct reporter, mRNA; actives raise or lower the signal. The method, boiled down: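 HepG2 cells transiently transfected with cis-element-driven reporter transcription units (endogenous TF activity); 24 h compound exposure. Reporter mRNA quantified by RT-PCR, 6-FAM labelling, HpaI digestion and capillary electrophoresis; bidirectional fit versus DMSO baseline.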

Assay [4] has as its target Cellular tumor antigen p53 (Homo sapiens) (UniProt P04637). Description: ATG_p53_CIS: Attagene CIS-FACTORIAL HepG2 Assay for human p53 Transcription Factor (AID 2282994). As to conditions: HepG2 p53 cis-element reporter, Attagene mRNA; actives raise or lower the signal. The method, boiled down:
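Multiplexed reporter mRNA assay in human HepG2 liver cells; cis-regulated units report endogenous factor activity. Values come from bidirectional curve fitting against DMSO negative control after 24 h treatment.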

Assay [5] in a line: ATG_NF_kB_CIS: Attagene CIS-FACTORIAL HepG2 Assay for human Nuclear Factor Kappa B (NF-kB) (AID 2282991). As to conditions: HepG2 Attagene cis-factorial NF-kB reporter mRNA; actives raise or lower the signal. The method, boiled down: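 Fluorescence of labelled RT-PCR products separated by capillary electrophoresis gives reporter mRNA levels from transfected HepG2 cells exposed 24 h; values are fitted in both directions relative to DMSO.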

Assay [6] has as its target human Peroxisome Proliferator-activated Receptor delta (PPARd), PPARD (gene 5467) (UniProt Q03181). Briefly: ATG_PPARd_TRANS: Attagene TRANS-FACTORIAL HepG2 Assay for human Peroxisome Proliferator-activated Receptor delta (PPARd) (AID 2283002; active = hit-call score of the fitted dose curve at least 0.9, where 1 is the maximum). The method, boiled down:
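Measured quantity: GAL4-UAS reporter transcript induction in HepG2 after 24 h chemical dosing, with NR-Gal4 chimeras supplied by transient transfection. Detection by RT-PCR and capillary electrophoresis; upward fit against DMSO.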

Assay [7] addresses human Retinoic Acid Receptor beta (RARb), RARB (gene 5915) (UniProt P10826). Briefly: ATG_RARb_TRANS: Attagene TRANS-FACTORIAL HepG2 Assay for human Retinoic Acid Receptor beta (AID 2283004; active = hit-call score of the fitted dose curve at least 0.9, where 1 is the maximum). The method, boiled down:
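Transient transfection of HepG2 with multiple reporter units → chemical dosing, 24 h → total RNA isolation → RT with oligo(dT) → reporter-specific PCR, 6-FAM primer extension, HpaI digest → capillary electrophoresis. Positive direction vs DMSO control.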

The target of assay [8] is Retinoic acid receptor alpha (Homo sapiens) (UniProt P10276). Briefly: ATG_RARa_TRANS: Attagene TRANS-FACTORIAL HepG2 Assay for human Retinoic Acid Receptor alpha (RARa) (AID 2283005; active = hit-call score of the fitted dose curve at least 0.9, where 1 is the maximum). The method, boiled down: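 HepG2 cells transiently transfected with multiple reporter units expressing chimeric RARα-GAL4 fusion, with GAL4-UAS-driven reporters. After 24 h compound exposure, reporter mRNA induction quantified by RT-PCR and capillary electrophoresis with fluorescent labeling; gain-of-signal fitted relative to DMSO control.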
Retinoic acid receptor alpha (Homo sapiens), sequence (P10276 whole entry, looked up, the tested form may be a part): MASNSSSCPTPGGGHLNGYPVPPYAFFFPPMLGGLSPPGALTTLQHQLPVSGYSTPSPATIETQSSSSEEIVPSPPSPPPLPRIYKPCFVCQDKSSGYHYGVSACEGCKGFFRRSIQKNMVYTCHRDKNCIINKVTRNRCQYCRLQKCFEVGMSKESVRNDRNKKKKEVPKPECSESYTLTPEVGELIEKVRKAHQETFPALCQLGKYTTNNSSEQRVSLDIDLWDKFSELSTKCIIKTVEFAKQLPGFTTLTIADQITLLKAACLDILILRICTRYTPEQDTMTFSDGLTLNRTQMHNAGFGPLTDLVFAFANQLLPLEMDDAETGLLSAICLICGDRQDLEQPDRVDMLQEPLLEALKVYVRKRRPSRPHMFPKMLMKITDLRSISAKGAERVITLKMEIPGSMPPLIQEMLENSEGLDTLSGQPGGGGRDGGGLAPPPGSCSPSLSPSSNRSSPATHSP

The target of assay [9] is Peroxisome proliferator-activated receptor gamma (Homo sapiens) (UniProt P37231). Briefly: ATG_PPARg_TRANS: Attagene TRANS-FACTORIAL HepG2 Assay for human Peroxisome Proliferator-activated Receptor-gamma (PPARg) (AID 2283007; active = hit-call score of the fitted dose curve at least 0.9, where 1 is the maximum). The method, boiled down:
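Twenty-four hours after chemical dosing of transiently transfected HepG2 cells, isolated RNA was converted to cDNA, reporter sequences amplified and 6-FAM-labelled, then HpaI-digested and analysed by capillary electrophoresis. Signal increase against DMSO was fitted.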

The target in assay [10] is human Retinoic Acid Receptor gamma (RARg), RARG (gene 5916) (UniProt P13631). Description: ATG_RARg_TRANS: Attagene TRANS-FACTORIAL HepG2 Assay for human Retinoic Acid Receptor gamma (RARg) (AID 2283009; active = hit-call score of the fitted dose curve at least 0.9, where 1 is the maximum). The method, boiled down:
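Transient transfection of HepG2 with multi-reporter constructs, then 24 h chemical treatment. Total RNA isolated, reverse-transcribed, PCR-amplified, fluorescently labelled and resolved by capillary electrophoresis; activity scored as mRNA induction versus DMSO.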

For assay [11], the target named is human Peroxisome Proliferator-activated Receptor alpha (PPARa), PPARA (gene 5465) (UniProt Q07869). Description: ATG_PPARa_TRANS: Attagene TRANS-FACTORIAL HepG2 Assay for human Peroxisome Proliferator-activated Receptor alpha (PPARa) (AID 2283001; active = hit-call score of the fitted dose curve at least 0.9, where 1 is the maximum). The method, boiled down: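 Gain-of-signal endpoint: reporter mRNA induction relative to DMSO, detected by fluorescent RT-PCR and capillary electrophoresis. HepG2 cells transiently carried GAL4-UAS-driven reporter units plus NR-Gal4 fusion; exposure lasted 24 h.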
human Peroxisome Proliferator-activated Receptor alpha (PPARa), PPARA (gene 5465), sequence (Q07869 whole entry, looked up, the tested form may be a part): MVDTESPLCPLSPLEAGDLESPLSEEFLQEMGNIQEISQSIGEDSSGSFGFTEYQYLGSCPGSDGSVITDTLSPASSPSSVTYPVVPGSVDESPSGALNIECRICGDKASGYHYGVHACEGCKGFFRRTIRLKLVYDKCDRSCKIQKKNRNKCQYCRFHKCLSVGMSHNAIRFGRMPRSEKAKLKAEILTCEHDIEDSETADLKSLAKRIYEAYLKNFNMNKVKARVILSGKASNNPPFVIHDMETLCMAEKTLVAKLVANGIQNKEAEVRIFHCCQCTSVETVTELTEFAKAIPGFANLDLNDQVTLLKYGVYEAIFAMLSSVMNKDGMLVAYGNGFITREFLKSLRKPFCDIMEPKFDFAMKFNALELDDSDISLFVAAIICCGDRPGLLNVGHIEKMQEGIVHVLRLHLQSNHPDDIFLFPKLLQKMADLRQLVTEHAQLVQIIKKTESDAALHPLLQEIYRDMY

For assay [12], the target named is Nuclear receptor subfamily 1 group I member 2 (Homo sapiens) (UniProt O75469). Briefly: ATG_PXR_TRANS: Attagene TRANS-FACTORIAL HepG2 Assay for human Pregnane X Receptor (PXR) (AID 2283008; active = hit-call score of the fitted dose curve at least 0.9, where 1 is the maximum). The method, boiled down: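 Measures mRNA induction of a GAL4-UAS-driven reporter in human HepG2 cells transiently expressing PXR fused to Gal4, following 24 h treatment. DMSO served as negative control and baseline.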
Nuclear receptor subfamily 1 group I member 2 (Homo sapiens), sequence (O75469 whole entry, looked up, the tested form may be a part): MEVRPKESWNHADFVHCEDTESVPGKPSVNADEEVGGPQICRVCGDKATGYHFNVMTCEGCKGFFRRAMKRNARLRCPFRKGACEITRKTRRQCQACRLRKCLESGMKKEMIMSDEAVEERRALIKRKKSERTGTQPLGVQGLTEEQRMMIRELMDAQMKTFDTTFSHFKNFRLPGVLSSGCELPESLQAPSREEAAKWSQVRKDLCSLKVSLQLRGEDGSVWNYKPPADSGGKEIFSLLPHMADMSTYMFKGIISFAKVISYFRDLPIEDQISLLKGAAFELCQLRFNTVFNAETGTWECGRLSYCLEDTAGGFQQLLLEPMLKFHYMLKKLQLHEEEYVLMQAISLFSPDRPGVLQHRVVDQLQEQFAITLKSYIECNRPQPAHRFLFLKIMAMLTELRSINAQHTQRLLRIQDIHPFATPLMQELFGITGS

The target of assay [13] is human RAR-related Orphan Receptor beta (RORb), RORB (gene 6096) (UniProt Q92753). Description: ATG_RORb_TRANS: Attagene TRANS-FACTORIAL HepG2 Assay for human RAR-related Orphan Receptor beta (RORb) (AID 2283010; active = hit-call score of the fitted dose curve at least 0.9, where 1 is the maximum). The method, boiled down: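 Readout is reporter-gene mRNA induction, detected as fluorescence after RT-PCR and capillary electrophoresis, fitted for gain of signal against DMSO controls. Transiently transfected HepG2 liver cells carrying GAL4-UAS reporter constructs were treated for 24 hours.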
human RAR-related Orphan Receptor beta (RORb), RORB (gene 6096), sequence (Q92753 whole entry, looked up, the tested form may be a part): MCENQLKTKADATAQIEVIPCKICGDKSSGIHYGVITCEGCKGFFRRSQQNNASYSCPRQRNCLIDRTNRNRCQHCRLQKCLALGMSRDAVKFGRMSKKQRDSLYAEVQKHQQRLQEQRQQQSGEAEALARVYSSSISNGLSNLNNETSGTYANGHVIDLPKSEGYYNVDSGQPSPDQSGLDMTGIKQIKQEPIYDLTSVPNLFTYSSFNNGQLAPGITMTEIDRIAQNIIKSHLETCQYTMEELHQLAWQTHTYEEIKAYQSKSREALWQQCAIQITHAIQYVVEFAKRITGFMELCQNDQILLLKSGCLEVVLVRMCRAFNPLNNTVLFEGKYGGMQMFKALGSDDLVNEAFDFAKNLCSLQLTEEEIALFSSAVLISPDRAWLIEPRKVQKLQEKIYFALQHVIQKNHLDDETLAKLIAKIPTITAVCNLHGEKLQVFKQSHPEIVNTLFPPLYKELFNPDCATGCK

Assay [14] can be described thus: BSK_3C_TissueFactor: BioMAP Diversity Plus: 3C Assay for Tissue Factor Biomarker Activity (AID 2282997). As to conditions: BioMAP 3C HUVEC, tissue factor biomarker readout; actives raise or lower the signal. The method, boiled down: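 ELISA read-out of Tissue Factor levels on human umbilical vein endothelium collected 24 h after chemical dosing. Gain or loss of signal was fitted relative to DMSO.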

Assay [15] is described as follows: BSK_3C_uPAR: BioMAP Diversity Plus: 3C Assay for Urokinase-type plasminogen activator receptor (uPAR) Biomarker Activity (AID 2282998). As to conditions: BioMAP 3C HUVEC, uPAR biomarker ELISA; actives raise or lower the signal. The method, boiled down:
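Primary human umbilical vein endothelial cells, 3C system; surface uPAR measured by ELISA 24 h after dosing. Cytotoxicity via SRB total protein in parallel cultures; bidirectional fit against DMSO.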
For orientation: ELISA stands for enzyme-linked immunosorbent assay.

The nature of assay [16]: BSK_3C_VCAM1: BioMAP Diversity Plus: 3C Assay for Vascular cell adhesion molecule 1 (VCAM1) Biomarker Activity (AID 2282999). As to conditions: BioMAP 3C HUVEC, VCAM1 ELISA, cytokine-stimulated; actives raise or lower the signal. The method, boiled down:
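Human umbilical vein endothelial cells were dosed with compound for 24 h, after which cell-surface VCAM-1 was quantified by ELISA. Bidirectional curve fitting used DMSO as negative control and activity baseline.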

A short description of assay [17]: BSK_4H_Eotaxin3: BioMAP Diversity Plus: 4H Assay for Eotaxin 3 Biomarker Activity (AID 2283000). As to conditions: primary human endothelial cells (HUVEC); actives raise or lower the signal. The method, boiled down: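 Chemicals were added to human umbilical vein endothelium cultures, and Eotaxin-3 was quantified by ELISA at 24 h. Values were derived by bidirectional fitting with DMSO serving as negative control and activity baseline.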

Assay [18] in a line: BSK_3C_Proliferation: Cell Proliferation Assessment in the BioMAP Diversity Plus: 3C Assay (AID 2283006).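 Note: potency may reflect either rise or fall in cell number versus DMSO.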 As to conditions: primary human endothelial cells (HUVEC). The method, boiled down:
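Read-out is total protein by SRB absorbance at 560 nm, taken as a proxy for relative cell number. Primary human umbilical vein endothelium cultured below confluence was dosed for 48 h, TCA-fixed and SRB-stained; curves were fitted bidirectionally versus DMSO.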

The target in assay [19] is human RAR-related Orphan Receptor gamma (RORg), RORC (gene 6097) (UniProt P51449). Description: ATG_RORg_TRANS: Attagene TRANS-FACTORIAL HepG2 Assay for human RAR-related Orphan Receptor gamma (RORg) (AID 2283011; active = hit-call score of the fitted dose curve at least 0.9, where 1 is the maximum). The method, boiled down: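 First, HepG2 liver cells were transfected with GAL4-UAS-driven reporter constructs and the RORg-Gal4 fusion. Next, they were treated with chemical for 24 h. Finally, reporter mRNA was quantified by RT-PCR and capillary electrophoresis, with upward activity fitted against DMSO.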
human RAR-related Orphan Receptor gamma (RORg), RORC (gene 6097), sequence (P51449 whole entry, looked up, the tested form may be a part): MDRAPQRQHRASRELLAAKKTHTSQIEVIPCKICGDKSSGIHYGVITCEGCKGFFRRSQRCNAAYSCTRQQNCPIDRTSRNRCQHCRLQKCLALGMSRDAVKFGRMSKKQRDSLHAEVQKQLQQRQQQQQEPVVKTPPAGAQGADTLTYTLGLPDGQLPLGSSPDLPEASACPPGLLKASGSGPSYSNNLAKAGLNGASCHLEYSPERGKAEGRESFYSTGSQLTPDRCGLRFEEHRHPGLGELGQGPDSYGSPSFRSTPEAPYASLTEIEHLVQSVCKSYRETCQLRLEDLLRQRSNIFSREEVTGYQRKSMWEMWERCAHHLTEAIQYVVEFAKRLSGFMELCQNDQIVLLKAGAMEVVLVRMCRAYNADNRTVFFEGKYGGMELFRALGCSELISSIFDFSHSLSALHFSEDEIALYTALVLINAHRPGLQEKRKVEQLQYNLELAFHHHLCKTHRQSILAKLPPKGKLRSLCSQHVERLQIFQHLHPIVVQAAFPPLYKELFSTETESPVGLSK

Inconclusive results are not listed. Calls of active or inactive are those of the source. Rule for the calls, unless noted: active = hit-call score of the fitted dose curve at least 0.9, where 1 is the maximum; inactive = score below 0.9.

human Retinoic Acid Receptor beta (RARb), RARB (gene 5915), sequence (P10826 whole entry, looked up): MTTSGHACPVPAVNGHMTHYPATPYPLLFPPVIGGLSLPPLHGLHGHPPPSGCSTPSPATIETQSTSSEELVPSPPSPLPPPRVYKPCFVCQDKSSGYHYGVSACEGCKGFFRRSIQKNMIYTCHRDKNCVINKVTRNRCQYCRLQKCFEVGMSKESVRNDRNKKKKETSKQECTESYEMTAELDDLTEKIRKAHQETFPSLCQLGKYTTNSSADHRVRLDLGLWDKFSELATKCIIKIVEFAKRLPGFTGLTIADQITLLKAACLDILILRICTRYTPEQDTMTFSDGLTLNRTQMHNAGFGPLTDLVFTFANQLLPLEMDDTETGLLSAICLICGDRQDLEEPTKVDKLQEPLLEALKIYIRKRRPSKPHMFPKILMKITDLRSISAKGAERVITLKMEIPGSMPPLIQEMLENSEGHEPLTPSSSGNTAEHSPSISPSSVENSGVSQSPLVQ
Cellular tumor antigen p53 (Homo sapiens), sequence (P04637 whole entry, looked up): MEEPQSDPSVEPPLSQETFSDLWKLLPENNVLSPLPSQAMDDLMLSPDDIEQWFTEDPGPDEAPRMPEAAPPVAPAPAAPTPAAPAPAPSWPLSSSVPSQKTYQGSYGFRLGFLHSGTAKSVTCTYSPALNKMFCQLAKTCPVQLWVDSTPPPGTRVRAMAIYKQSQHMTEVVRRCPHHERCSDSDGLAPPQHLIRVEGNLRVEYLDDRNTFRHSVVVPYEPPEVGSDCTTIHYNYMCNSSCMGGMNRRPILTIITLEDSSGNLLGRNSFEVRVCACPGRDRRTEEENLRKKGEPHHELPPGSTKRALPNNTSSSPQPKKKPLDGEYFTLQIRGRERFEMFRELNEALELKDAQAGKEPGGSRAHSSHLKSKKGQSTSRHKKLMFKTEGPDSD
human Peroxisome Proliferator-activated Receptor delta (PPARd), PPARD (gene 5467), sequence (Q03181 whole entry, looked up, the tested form may be a part): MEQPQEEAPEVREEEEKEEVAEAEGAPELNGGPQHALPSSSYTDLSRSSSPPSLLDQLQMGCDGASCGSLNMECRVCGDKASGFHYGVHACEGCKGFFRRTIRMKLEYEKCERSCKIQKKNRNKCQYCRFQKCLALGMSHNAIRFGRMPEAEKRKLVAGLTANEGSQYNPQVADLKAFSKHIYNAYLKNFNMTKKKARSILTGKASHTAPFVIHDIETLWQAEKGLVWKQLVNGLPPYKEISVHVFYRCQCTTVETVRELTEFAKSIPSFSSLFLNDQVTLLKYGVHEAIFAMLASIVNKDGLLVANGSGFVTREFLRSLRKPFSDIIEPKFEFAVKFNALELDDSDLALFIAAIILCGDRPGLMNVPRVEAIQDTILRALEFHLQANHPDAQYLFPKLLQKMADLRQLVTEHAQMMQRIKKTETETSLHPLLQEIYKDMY
Myc proto-oncogene protein (Homo sapiens), sequence (P01106 whole entry, looked up): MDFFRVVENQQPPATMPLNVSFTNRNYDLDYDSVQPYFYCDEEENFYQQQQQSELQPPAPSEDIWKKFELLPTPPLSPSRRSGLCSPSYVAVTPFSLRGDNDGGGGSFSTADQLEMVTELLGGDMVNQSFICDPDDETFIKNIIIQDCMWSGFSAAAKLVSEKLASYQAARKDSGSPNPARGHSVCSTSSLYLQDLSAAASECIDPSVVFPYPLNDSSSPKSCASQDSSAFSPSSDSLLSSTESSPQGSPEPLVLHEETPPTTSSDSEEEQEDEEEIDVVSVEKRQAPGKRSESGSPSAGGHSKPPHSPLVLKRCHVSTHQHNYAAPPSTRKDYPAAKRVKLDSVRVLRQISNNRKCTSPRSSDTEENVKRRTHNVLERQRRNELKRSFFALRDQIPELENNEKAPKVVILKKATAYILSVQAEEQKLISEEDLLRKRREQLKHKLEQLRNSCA
Peroxisome proliferator-activated receptor gamma (Homo sapiens), sequence (P37231 whole entry, looked up): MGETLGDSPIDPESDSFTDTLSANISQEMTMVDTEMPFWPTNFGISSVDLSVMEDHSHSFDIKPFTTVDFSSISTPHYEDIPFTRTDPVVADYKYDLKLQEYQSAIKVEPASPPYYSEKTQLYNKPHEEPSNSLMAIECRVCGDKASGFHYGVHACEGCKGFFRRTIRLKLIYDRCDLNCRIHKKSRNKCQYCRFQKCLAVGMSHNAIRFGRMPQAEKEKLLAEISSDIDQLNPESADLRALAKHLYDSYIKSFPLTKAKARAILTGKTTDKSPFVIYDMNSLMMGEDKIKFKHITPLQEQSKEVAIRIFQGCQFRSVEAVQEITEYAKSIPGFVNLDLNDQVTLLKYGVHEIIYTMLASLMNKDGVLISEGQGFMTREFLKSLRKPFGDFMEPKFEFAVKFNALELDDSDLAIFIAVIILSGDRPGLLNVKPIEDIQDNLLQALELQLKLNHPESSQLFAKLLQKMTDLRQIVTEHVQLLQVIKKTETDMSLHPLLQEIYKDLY

Consider `O=C(O)CCCCCCCCC(=O)O`, for which the outcome in assay [1], in [2], in assay [3] and in [4] was inactive.

For the compound `CCCCC1CCC(O)CC1` (centres undefined), the compound was called inactive in [1], in assay [5], in [2], in assay [4], in assay [6] and in assay [7]. Also, the call in assay [8], in assay [9] and in assay [10] was inactive.

Regarding `CN(C)c1cccc(O)c1`, the call in [1], in assay [5], in assay [2], in [11], in assay [6] and in assay [9] was inactive. Further, the AC50 (in general, the midpoint of the concentration-response curve, whichever way the signal moves) in assay [12] is 5.57 µM (active).

For the compound `COC(=O)c1ccc([N+](=O)[O-])cc1`, the result in assay [1], in [5], in assay [2], in [4], in assay [11] and in assay [6] was inactive. Further, the outcome in assay [9] and in [13] was inactive.

For `COc1ccc(OC)c(N=Nc2c(O)ccc3ccccc23)c1`, the compound was classed as inactive in [1], in assay [5], in assay [4], in assay [14], in assay [11] and in [6]. Besides, the result in assay [7], in assay [9], in [13] and in assay [19] was inactive. Besides, the AC50 in [2] is 0.493 µM (active); in [15], 12.2 µM (active); in assay [16] it was 20 µM (active); in [17] it was 9.47 µM (active); in assay [18], 12.6 µM (active); in [12], 4.23 µM (active).

Consider `C=CCCC(=O)/C=C/C1C(C)=CCCC1(C)C` (centres undefined), for which the result in [1], in assay [5], in assay [4] and in [6] was inactive. Besides, the AC50 in assay [2] was 110 µM (active); in assay [9] it was 24.4 µM (active).

Consider `O=P(O)(O)O`, for which the outcome in assay [1], in [5], in assay [2], in assay [3], in [13] and in assay [19] was inactive.

For `CCCCCCCC(=O)OCCCCCC`, the outcome in [1], in [5], in [2], in [4], in assay [6] and in assay [7] was inactive. In addition, the compound was classed as inactive in assay [8], in assay [9], in assay [12], in [10] and in [19].

As to `C[C@H](CCC(=O)NCC(=O)O)[C@H]1CC[C@H]2[C@@H]3[C@H](O)C[C@@H]4C[C@H](O)CC[C@]4(C)[C@H]3C[C@H](O)[C@]12C`, the outcome in assay [1], in [5], in assay [2], in [4], in assay [7] and in [8] was inactive. Further, in assay [9], the compound was classed as inactive.
